Screening data (PubChem BioAssay)
In the library only some 2.1% were active in any assay of this set; here they are far more common.
Wee1 stabilizer: blocks degradation of human Wee1 kinase; P30291; hit rate 1.2% among 220,000; reporter increase, % at 5 µM; HeLa Luc-Wee1K328M stability, luciferase luminescence; 100% = proteasome inhibitor MG132 effect;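 active means activation above the mean of all tested compounds plus 3 SD, set per screening run, cut at about 8.8% in these data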;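 further: cells exposed to compound for 20 h before luminescence read; 0% = DMSO alone and 100% = MG132 at 30 µM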
Target sequence (P30291 whole entry K328M): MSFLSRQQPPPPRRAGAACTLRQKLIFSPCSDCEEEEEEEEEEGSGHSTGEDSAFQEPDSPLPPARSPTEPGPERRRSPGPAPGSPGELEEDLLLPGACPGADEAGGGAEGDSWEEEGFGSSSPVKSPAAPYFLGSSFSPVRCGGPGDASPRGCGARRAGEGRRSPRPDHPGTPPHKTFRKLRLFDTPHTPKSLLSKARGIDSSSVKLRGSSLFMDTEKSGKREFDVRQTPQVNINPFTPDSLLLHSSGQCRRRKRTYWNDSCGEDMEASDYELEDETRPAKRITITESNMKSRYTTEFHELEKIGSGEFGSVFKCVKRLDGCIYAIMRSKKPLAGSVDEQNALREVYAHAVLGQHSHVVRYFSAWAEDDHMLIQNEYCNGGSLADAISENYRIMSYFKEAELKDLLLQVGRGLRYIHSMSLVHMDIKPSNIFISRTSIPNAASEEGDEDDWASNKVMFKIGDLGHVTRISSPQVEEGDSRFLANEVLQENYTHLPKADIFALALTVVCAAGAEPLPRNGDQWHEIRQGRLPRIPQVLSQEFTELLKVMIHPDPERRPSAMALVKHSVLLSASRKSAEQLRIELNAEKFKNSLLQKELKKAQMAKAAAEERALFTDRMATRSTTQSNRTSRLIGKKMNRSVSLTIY
HIF activator: HIF pathway transcriptional activation | U2OS HRE-luciferase reporter, luminescence; normalized: DMSO 0%, desferrioxamine 100% | activation, % at 7.5 µM (by protocol) | hit rate 0.32% among 300,000 | AID 1910;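 active means mean activation of at least 10% of the iron chelator positive control signal, with at least half of replicates also reaching 10%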
aSyn 5UTR inh: MLPCN primary screen, SNCA 5' untranslated region | alpha-synuclein 5'UTR reporter, inhibitor activity | inhibition, % (tested at 7.5 µM) | AID 1813 | hit rate 0.82% among 300,000; in the data active means inhibition above about 60%;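 further: H4 neuroglioblastoma cells stably carrying SNCA 5'UTR luciferase fusion; 0% = DMSO wells and 100% = positive control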
Platelet DG rel: modulates dense granule release in human platelets. human platelet-rich plasma, SFLLRN dense granule ATP release, luminescence. inhibition, %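 (compounds screened at 7.5 µM in platelet-rich plasma)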. hit rate 0.22% among 300,000;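 active means mean replicate score, as percent of positive control, at or above 50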
KLF5 inh: inhibitors of KLF5 expression. inhibition, % at 5 µM. hit rate 0.23% among 290,000. DLD-1 KLF5 promoter-luciferase reporter, luminescence;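 active means inhibition above a per-plate limit of that plate's mean compound inhibition plus 3 SD, cut at about 60% in these data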;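 further: 0% = DMSO wells and 100% = LY294002 at 200 µM; higher means less KLF5 promoter-driven luciferase light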
Active calls of the source: *; i = inactive; . = not tested or not shown.

SMILES | Wee1 stabilizer | HIF activator | aSyn 5UTR inh | Platelet DG rel | KLF5 inh
COc1cc2c(cc1OC)CN(C(=O)c1cccc([N+](=O)[O-])c1)CC2 | 10* | 0 | -23 | -7 | -32
CCOC(=O)c1c(C)[nH]c(C(=O)C(C)OC(=O)c2oc3ccccc3c2COC)c1C (centres undefined) | -2 | 0 | 25 | 73* | -20
COc1ccc(-c2nnc(SCC(=O)Nc3ncc(C)s3)n2-c2ccccc2)cc1OC | 9.9* | 3 | -15 | -1 | 19
CCN(CC)S(=O)(=O)c1ccc(OC)c(NC(=O)C(Cc2ccccc2)N2C(=O)c3ccccc3C2=O)c1 (centres undefined) | -3 | 0 | 1 | 15 | 10
Nc1ncnc2c1ncn2[C@H]1C[C@H](O)[C@@H](CO)O1 | 8 | . | . | . | -26
CCN1CCN(Cc2ccc(NC(=O)c3cc(NC(=O)C(=O)c4c[nH]c5ccccc45)cc(OC)c3)cc2C(F)(F)F)CC1 | . | 0 | 117* | 5 | .
COc1ccc(Cl)c(OC)c1C(=O)NC(=O)Nc1c(F)cc(F)cc1F | -2 | 19* | 21 | 2 | -26
CCOc1cc(/C=N/NC(=O)c2c(-c3ccccc3)noc2C)ccc1O | 0 | 100* | -34 | -2 | -13
COc1cc(CCC(=O)NCc2ccc(F)cc2)cc(OC)c1OC | . | 1 | -2 | 19 | -12
COc1ccc2nc3cc(Cl)ccc3c(Nc3cc(CN4CCCC4)c(O)c(CN4CCCC4)c3)c2n1 | . | -1 | 104* | 0 | 20
CCc1ccc(-c2cn3nc(C)c(C)nc3n2)cc1 | -3 | -3 | 87* | 19 | -129
CN(C(=O)c1ccc(Cl)c([N+](=O)[O-])c1)C1(C)CCS(=O)(=O)C1 (centres undefined) | . | -2 | -10 | 5 | .
COC(=O)c1ccc(C)c(NS(=O)(=O)c2ccc(C)c([N+](=O)[O-])c2)c1 | -2 | -1 | 3 | -5 | -10
O=C(NCC1OCCc2ccccc21)c1ccc(NC(=O)c2ccc(Cl)cc2)cc1 (centres undefined) | -1 | -2 | 79* | 11 | -4
COc1ccc(CCC(=O)NNC(=S)Nc2cccc(C(C)=O)c2)cc1 | -4 | 0 | 3 | 6 | -10
O=C(Nc1ccccc1)Nc1ccc(C(=O)N2CCCC2)cc1 | 6 | 0 | 3 | 58* | -32
O=c1[nH]c(-c2ccccc2)ncc1Oc1ccccc1 | . | 0 | 16 | 2 | .
O=C(NCC1CCCO1)c1cc(-c2ccc(F)cc2)no1 (centres undefined) | . | 14* | -264 | -4 | -91
CC(C)N(CCO)C(=O)C(c1ccccc1)c1ccccc1 | 11* | 0 | 11 | 5 | -3
Cn1cc(S(=O)(=O)N2CCCC2)cc1C(=O)N1CCN(c2cccc(Cl)c2)CC1 | . | 0 | 3 | 59* | -23
O=C(/C=C/c1ccc(O)cc1)c1ccccc1 | -1 | 4 | -118 | 72* | -111
CC(C)=CCc1c(O)cc2oc3c(CC=C(C)C)c(O)c(O)c(CC=C(C)C)c3c(=O)c2c1O | . | 0 | 62* | -2 | .
C=CCn1c(SCc2c(C)noc2C)nc2cc(C(=O)O)ccc2c1=O | -3 | 0 | 0 | -14 | -6
O=C(Nc1ccccc1F)N1CCc2ccccc2C1 | . | 4 | -42 | -3 | -152
O=C(N/N=C/c1ccc(Br)s1)c1cccc([N+](=O)[O-])c1 | 1 | 0 | 70* | -16 | -22
SMILES | Wee1 stabilizer | HIF activator | aSyn 5UTR inh | Platelet DG rel | KLF5 inh
COc1ccc(-c2[nH]ncc2CN2CCC(O)(c3ccc(Cl)cc3)CC2)cc1 | 1 | 0 | 87* | 0 | -7
Cn1c(COc2ccccc2O)[n+](C)c2ccccc21 | . | 0 | 12 | . | -14
Cc1ccc(C)c(NC(=O)c2cc(S(=O)(=O)N3CCOCC3)cn2C)c1 | . | 0 | 0 | 111* | -11
COc1ccc2cc(C(=O)N/N=C/c3sc4ccccc4c3O)ccc2c1 | 4 | 0 | -2 | -1 | -5
COc1cc(/C=N/Nc2ccc(Cl)c(C(=O)O)c2)ccc1OCC(=O)N1C(C)CCCC1C (centres undefined) | -2 | -1 | 5 | -5 | 9
O=C(/C=C/c1ccc(F)cc1)N1CC[C@@]2(O)CCCC[C@H]2C1 | 9 | 0 | 20 | -4 | -27
C/C(=N\NC(=O)c1nnn(-c2nonc2N)c1CN1CCc2ccccc21)c1ccccc1O | . | 1 | 75* | -6 | 46
N#Cc1ccccc1S(=O)(=O)c1ccccc1C(=O)Nc1ccccc1 | -1 | 0 | 3 | 3 | -37
COC(=O)c1cc(S(=O)(=O)NCc2ccccc2OC)cn1C | . | 71* | -3 | -1 | -2
O=C(Nc1nncs1)c1cc2c(s1)CCC2 | 0 | 1 | -132 | 2 | -93
Cn1c(=N)n(CC(=O)c2ccccc2)c2ccccc21 | 2 | -3 | 90* | 22 | -41
Cc1nc2ccc(NC(=S)N3CCN(c4ccccn4)CC3)cc2nc1C | 9.0* | 0 | -12 | -11 | -12
C#Cc1cccc(C(=O)N2CCCC(C(=O)c3ccc(OC)cc3C)C2)c1 (centres undefined) | . | 2 | -2 | -1 | -34
CC(=O)NCc1cn2c(C)csc2n1 | 2 | 1 | -7 | 83* | -14
COC(=O)C1=C(C(=O)OC)[C@@H]2N(Cc3ccccc3)c3ccccc3[C@@]23C[C@@H](C(=O)OC)N(C(=O)COCc2ccccc2)C3=N1 | . | 1 | -5 | 2 | .
CCCc1cc(=O)[nH]c(SCC(=O)N(CC)c2c(N)n(Cc3ccccc3)c(=O)[nH]c2=O)n1 | . | 0 | 3 | 0 | .
Cc1cc(C)n(-c2nc3ccccc3c(=O)n2OCC#N)n1 | . | 14* | 14 | 3 | 43
Clc1ccc(-n2nnc(-c3cccnc3Cl)n2)cn1 | -2 | 4 | -130 | -10 | -31
O=C(N/N=C/c1cc(Br)ccc1O)C(=O)Nc1ccccc1OC(F)(F)C(F)F | -1 | 12* | 82* | 7 | 36
O=C(O)c1cccc(-n2cccc2/C=C2/SC(=O)N(CC(=O)N3CCCC3)C2=O)c1 | . | 14* | -17 | 8 | -13
COc1ccc(C2=NOC(COc3ccc4c(C)cc(=O)oc4c3)C2)c(OC)c1 (centres undefined) | 7 | 0 | 83* | 3 | 49
CC1CCCCN1S(=O)(=O)c1ccc(S(=O)(=O)N2CCN(C)CC2)cc1 (centres undefined) | . | 0 | 6 | 2 | -2
COc1ccc(C(=O)c2ccc(N(C)C)cc2)c2ccccc12 | 5 | 0 | 74* | 0 | 60
Cc1ccsc1C(=O)Nc1ccc2c(c1)OCCO2 | 0 | 0 | 5 | 25 | -219
Cc1nc(Nc2nc3ccccc3o2)nc2c1CCC2 | 1 | -1 | 71* | 17 | 48
SMILES | Wee1 stabilizer | HIF activator | aSyn 5UTR inh | Platelet DG rel | KLF5 inh
Cc1cc(NC(=O)COC(=O)c2ccc(S(=O)(=O)N3CCCC3)cc2)no1 | -2 | -2 | 7 | -6 | -18
O=C(Nc1ccccc1)Nc1ccc(Br)cc1F | 2 | 4 | -163 | 0 | -64
Cc1cc(C(N)=O)c2ccccc2n1 | -1 | 0 | 2 | 10 | -21
CCO[C@H]1OC(C(N)=O)=C[C@@H](C2CC2)[C@@H]1CCCO | . | 0 | 9 | -3 | .
COc1cccc(NC(=O)C2CCN(S(=O)(=O)c3ccc4c(c3)C(C)(C)C(=O)N4C)CC2)c1 | . | 0 | 10 | -16 | -23
CC(=O)Nc1cccc(NC(=O)c2c(-c3c(Cl)cccc3Cl)noc2C)c1 | 0 | 1 | 22 | -31 | -40
